# Assay results published in ChEMBL document CHEMBL3988442, “University of Dundee, Small-Polar-MMV Screening Library” (2021).
# Molecular target: AMP-activated protein kinase, AMPK (Homo sapiens) (UniProt P54646+O43741+P54619+Q9UGJ0+Q9Y478+Q13131+Q9UGI9)
# Test: AMP-dependent Kinase enzyme assay. An in vitro enzyme assay that detects ADP turnover that is directly proportional to AMPK activity. This uses naive AMPK that is activated during the assay with MK-8722
# Type: functional
# Parameters: scale not given: direction of the effect not stated beside the values
# Conditions: 30 µM
row,SMILES,Percent Effect [%]
1,Cc1cc(C)n2c(CNCCNc3ccccc3)cnc2n1,-15.1
2,CCN(CC)C(=O)N1CCOCC1c1c(C)nn(C)c1C (stereo not given),2.79
3,O=C(c1cccc(-n2cnnc2)c1)N1C[C@@H](O)[C@H](N2CCOCC2)C1,15.5
4,CCc1nc(NC(=O)Cc2csc(-c3nnc[nH]3)n2)sc1C,3.13
5,CCN(Cc1cnc(C)cn1)C1CCN(c2ccccc2)C1=O (stereo not given),-4.52
6,CCOc1cc(F)ccc1NC1CCN(CC(F)(F)F)C1=O (stereo not given),-28.4
7,Cc1noc(C)c1CCc1nc(C2CCOC2)no1 (stereo not given),-7.75
8,Cc1ccc(F)c2c1N(C(=O)c1ccc(S(C)(=O)=O)cc1)CCC2,0.782
9,O=C(NCc1nnnn1-c1ccccc1)c1ccc(C2CCCO2)s1 (stereo not given),1.57
10,COCCC(=O)Nc1nc2c(OC)cc(F)cc2s1,-1.47
11,COc1cc(CN2CCC(COCc3ccccc3)CC2)cc(OC)c1,0.75
12,Cc1c(Br)cccc1CSc1nnc(CO)n1C,4.59
13,CC(C)(C)C(=O)N1CCCC1(C(=O)N1CCCC1)c1cnccn1 (stereo not given),-4.87
14,Oc1ccc(N2CCC(Cc3ccccc3)CC2)nn1,9.16
15,Cc1nc(NC(=O)C(C)N(C)Cc2ccc3c(c2)OCO3)sc1C (stereo not given),6
16,CN(Cc1ccccc1CNC(=O)C1CNC(=O)N1)C1CCCCC1 (stereo not given),-6.64
17,COc1cc(C)c(S(=O)(=O)CC(=O)N(C)C(C)C)cc1OC,5.04
18,CS(=O)(=O)NC1CCN(Cc2coc(-c3ccc(Cl)cc3)n2)CC1,1.23
19,CCN(CC)C(CNC(=O)c1cccnc1-n1cncn1)c1ccsc1 (stereo not given),5
20,Cc1cc(NC(=O)Cn2ccc(=O)c3ccccc32)[nH]n1,-3.42

row,SMILES,Percent Effect [%]
1,COCCC(=O)N1CCC(c2nnc(-c3ccsc3)o2)CC1,2.43
2,Cn1ccnc1-c1nc(N2CCCCC2)ncc1-c1ccccc1F,9.62
3,CCCc1ccc(CN2CCC3(CCC(=O)N(C)CC3)CC2)o1,1.5
4,COCC(NC(=O)c1cc(NC(C)=O)ccc1Cl)c1ccccn1 (stereo not given),1.62
5,Cc1ccc(-c2nnn(CCN3C(=O)CCC3=O)n2)cc1,-8.21
6,CCC1CCCCN1C(=O)Cn1cnc(C#N)n1 (stereo not given),-0.907
7,CCC(CNS(=O)(=O)c1cccc(C(=O)OC)c1)N1CCCC1 (stereo not given),-8.76
8,Cc1nn(C)c(C)c1-c1ccc(=O)n(C(C)C(=O)NC2CCCC2)n1 (stereo not given),9.03
9,CN(Cc1ccsc1)C(=O)c1nc(N2CCCCC2)ncc1Cl,0.035
10,C=C(C)CN(CC)C(=O)CN1CCCC1C(=O)N(C)C (stereo not given),3.77
11,COc1ccccc1CC(C)CC(=O)N(C)Cc1cc(C)on1 (stereo not given),3.99
12,CCOc1ccc(C(=O)NC2CC2)cc1C,4.59
13,CCc1cc(NCCCNS(C)(=O)=O)nc(-c2ccncc2)n1,-3.23
14,CNC(=O)CN(C)C(=O)c1ccc(-c2nc(C)cs2)cc1,-2.2
15,CCCn1nnnc1COC(=O)C1COc2ccc(Cl)cc2C1 (stereo not given),19.7
16,Oc1cc(C2CCCN(Cc3cccs3)C2)nc(-c2ccccn2)n1 (stereo not given),16.9
17,C/C(Cl)=C/CNC(=O)[C@H]1CC[C@]2(CC1)CN(C)C(=O)c1ccccc1O2,7.27
18,OC(CNCc1nnc2ccccn12)c1ccc2c(c1)OCO2 (stereo not given),9.33
19,CCOCCNCc1cc(O)c2cc(C)ccc2n1,-3.23
20,CNC(=O)c1cccnc1NCc1ccc(Cn2cccn2)cc1,-3.46
